NLRP3 yeast inh = NALP3 inhibition in yeast; inhibition, % at 10 µM; actives 0.39% (n = 330,000); Yeast reconstituted NLRP3/ASC/caspase-1, beta-gal luminescence, 24 h;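 active = inhibition of 50% or more; inactive = inhibition below 50%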;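 note: plate controls were induced DMSO wells for no effect and uninduced yeast grown without galactose for full effect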
NALP1 inh = blocks the NALP1 inflammasome reconstituted in yeast. inhibition, % at 10 µM. actives 0.61% (n = 280,000). AID 2071. S. cerevisiae NALP1/ASC/caspase-1 growth, X-gal OD620, 72 h; in the data active = inhibition mostly above about 24%, no sharp cut-off; inactive = mostly below about 32%
PolyA inh = blocks polyadenylation in yeast reporter cells; actives 0.02% (n = 300,000); activity score, % at 12 µM; S. cerevisiae SKY197-pL101 polyadenylation reporter, beta-gal luminescence; efflux-impaired pdr1/pdr3 knockout yeast; score 100 = 6 SD above DMSO;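 active = lowest replicate activity score at least 50, where 100 means six control SD above control mean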;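 note: yeast exposed to compound for 9 h at 30 °C; higher score means more reporter readthrough which indicates perturbed polyadenylation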
GASC-1 inh = blocks human GASC-1 demethylase activity | GST-JMJD2C(1-420) H3K9me3 demethylation, DELFIA europium | AID 2099 | inhibition, % at 2.35 µM | actives 0.069% (n = 330,000);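 active = more than half of a compound's replicate wells show inhibition beyond 50%, single wells judged on their own value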;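 note: signal counts dimethyl H3K9 product captured on neutravidin plate; 0% = median of DMSO wells and 100% = 0.3 times that DMSO median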
Target sequence (Q9H3R0 1-420 limits assumed): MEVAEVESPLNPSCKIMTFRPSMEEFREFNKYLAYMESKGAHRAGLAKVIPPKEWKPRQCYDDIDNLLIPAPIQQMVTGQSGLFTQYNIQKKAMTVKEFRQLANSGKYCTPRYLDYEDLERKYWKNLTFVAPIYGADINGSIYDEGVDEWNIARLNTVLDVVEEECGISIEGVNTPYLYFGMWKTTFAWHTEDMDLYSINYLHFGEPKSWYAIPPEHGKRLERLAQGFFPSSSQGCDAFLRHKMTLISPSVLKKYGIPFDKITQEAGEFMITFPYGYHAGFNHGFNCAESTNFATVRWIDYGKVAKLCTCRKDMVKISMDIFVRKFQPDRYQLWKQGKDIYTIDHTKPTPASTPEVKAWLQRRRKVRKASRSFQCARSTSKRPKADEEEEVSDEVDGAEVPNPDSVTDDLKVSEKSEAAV
HDAC3 inh = blocks human histone deacetylase 3. AID 2718. inhibition, % at 8.3 µM. recombinant HDAC3, fluorogenic peptide/trypsin coupled, fluorescence. actives 0.15% (n = 320,000). O15379; in the data active = inhibition above about 26%, passing the limit was not always enough
Efflux pump mplx = antifungal efflux pump inhibition, Nile Red retention. S. cerevisiae Candida pump triplex. inhibition, % at 10 µM. actives 0.44% (n = 330,000);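 active = plate passing quality check with inhibition over a set limit, or well fluorescence over plate mean plus 4 SD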;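 note: Nile Red retained in pooled yeast measured as flow cytometry median fluorescence; 0% = buffer negative control and 100% = Enniatin B positive control; higher means more Nile Red kept so more efflux inhibition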
Yeast cmpd fluor = counter-screen for efflux pump inhibitors: compound fluorescence | shares compounds with Efflux pump mplx | S. cerevisiae AD/pABC3, flow cytometry | fluorescence ratio to DMSO, % at 10 µM | actives 4% (n = 1,700) | AID 588517;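 active = fluorescence ratio to DMSO above its plate's cutoff, the plate mean ratio plus 5 SD, cut at about 210% in these data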;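 note: unstained yeast with no Nile Red so the signal is compound autofluorescence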
CaMdr1 efflux inh = blocks the Candida albicans Mdr1 efflux pump in yeast. S. cerevisiae AD/CaMDR1, Nile Red efflux, flow cytometry. AID 588518. inhibition, % at 10 µM. actives 1% (n = 1,700). shares compounds with Efflux pump mplx; in the data active = inhibition above about 26%;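 note: 0% = DMSO vehicle and 100% = reference inhibitor; higher means more Nile Red retained so more efflux inhibition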
CaCdr2 efflux inh = Candida Cdr2 efflux pump inhibition; shares compounds with Efflux pump mplx; S. cerevisiae AD/CaCDR2, Nile Red retention, flow cytometry; Nile Red retention ratio vs DMSO, % at 10 µM; actives 4% (n = 1,700); in the data active = Nile Red retention ratio vs DMSO above about 190%;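 note: higher ratio means more blocking of Cdr2 efflux of the dye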
Cdr1 pump inh = Candida Cdr1 efflux pump inhibition; actives 1% (n = 1,700); inhibition, % at 10 µM; shares compounds with Efflux pump mplx; S. cerevisiae AD/CaCDR1, Nile Red efflux, flow cytometry;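 active = inhibition above the screen-wide mean plus twice its standard deviation, cut at about 32% in these data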
Active calls of the source: *. In the library only some 1.5% were active in any assay of this set; here they are far more common.

What do the screens show for `CC1CCCN(C(=O)CCc2nnc(-c3ccc4c(c3)OCO4)o2)C1` (centres undefined)?
NLRP3 yeast inh: 8; NALP1 inh: 10; PolyA inh: 3; GASC-1 inh: -3; HDAC3 inh: 10; Efflux pump mplx: 0

How did N#Cc1cccc(NC(=O)CCc2ccc(S(=O)(=O)N3CCOCC3)cc2)c1 do in these assays?
NLRP3 yeast inh: 10; GASC-1 inh: 3; HDAC3 inh: -3; Efflux pump mplx: 0

Results for Cc1cc(SCc2ccc([N+](=O)[O-])cc2)nc(=O)[nH]1 ?
NLRP3 yeast inh: -2; NALP1 inh: 24; PolyA inh: 3; GASC-1 inh: -16; HDAC3 inh: 1; Efflux pump mplx: 0

Results for CCc1cc2c(SCc3nc4sc(C(C)=O)c(C)c4c(=O)[nH]3)ncnc2s1 ?
NLRP3 yeast inh: -7; NALP1 inh: 7; PolyA inh: 5; GASC-1 inh: 0; HDAC3 inh: 1; Efflux pump mplx: 0

What do the screens show for `COc1ccc(/C=C2/SC(=S)N(NS(=O)(=O)c3ccccc3)C2=O)cc1`?
NLRP3 yeast inh: 1; NALP1 inh: -9; PolyA inh: -3; GASC-1 inh: 0; HDAC3 inh: 11; Efflux pump mplx: 0

What do the screens show for `CC(=C/C(=O)O)/C=C/c1ccco1`?
NLRP3 yeast inh: 19; NALP1 inh: 34; PolyA inh: 3; GASC-1 inh: 0; HDAC3 inh: 1; Efflux pump mplx: 2.4*; Yeast cmpd fluor: 99; CaMdr1 efflux inh: 0; CaCdr2 efflux inh: 94; Cdr1 pump inh: 0

What do the screens show for `COc1cc(/C(C)=N/N2CCN(c3ccccc3OC)CC2)ccc1O`?
NLRP3 yeast inh: 8; NALP1 inh: 6; PolyA inh: -10; GASC-1 inh: 1; HDAC3 inh: -3; Efflux pump mplx: 0

How did O=C(COC(=O)COc1ccc(Cl)cc1Cl)NC1CCS(=O)(=O)C1 (centres undefined) do in these assays?
NLRP3 yeast inh: 20; GASC-1 inh: 1; HDAC3 inh: 6; Efflux pump mplx: 0

What do the screens show for `COc1ccc(C(=O)Cc2nnc(C)s2)c(OC)c1`?
NLRP3 yeast inh: -5; NALP1 inh: 20; PolyA inh: 9; GASC-1 inh: 8; HDAC3 inh: -3; Efflux pump mplx: 8.0*; Yeast cmpd fluor: 99; CaMdr1 efflux inh: 0; CaCdr2 efflux inh: 103; Cdr1 pump inh: 0

How did Cc1cc(C)c(-c2csc(NC(=O)/C=C/c3cccs3)n2)c(C)c1 do in these assays?
NLRP3 yeast inh: 7; NALP1 inh: 31; PolyA inh: 7; GASC-1 inh: -6; HDAC3 inh: 6; Efflux pump mplx: 23*; Yeast cmpd fluor: 105; CaMdr1 efflux inh: 0; CaCdr2 efflux inh: 91; Cdr1 pump inh: 0

What do the screens show for `Cc1ccc(OCc2cc(C(=O)NCC(C)(C)N3CCOCC3)no2)cc1C`?
NLRP3 yeast inh: 30; NALP1 inh: 7; PolyA inh: -15; GASC-1 inh: 33; HDAC3 inh: -2; Efflux pump mplx: 2; Yeast cmpd fluor: 98; CaMdr1 efflux inh: 0; CaCdr2 efflux inh: 98; Cdr1 pump inh: 1

Results for CCc1c(-c2ccccc2)nc2sc3c(c2c1N)CCCC3 ?
NLRP3 yeast inh: 10; NALP1 inh: 6; PolyA inh: 0; GASC-1 inh: 4; HDAC3 inh: 10; Efflux pump mplx: 0

How did CCOC(=O)C1(C(F)(F)F)N=C(c2cccnc2)OC(N2CCCCC2)=N1 (centres undefined) do in these assays?
NLRP3 yeast inh: 0; NALP1 inh: 42; PolyA inh: -6; GASC-1 inh: -5; HDAC3 inh: -1; Efflux pump mplx: 5.5*; Yeast cmpd fluor: 104; CaMdr1 efflux inh: 0; CaCdr2 efflux inh: 116; Cdr1 pump inh: 0

How did O=C(CSc1nnc(-c2ccccc2)o1)N1CCN(c2ccccc2)CC1 do in these assays?
NLRP3 yeast inh: -2; NALP1 inh: -38; PolyA inh: 2; GASC-1 inh: -18; HDAC3 inh: 4; Efflux pump mplx: 0.8*; Yeast cmpd fluor: 107; CaMdr1 efflux inh: 0; CaCdr2 efflux inh: 101; Cdr1 pump inh: 0

Results for Nc1nc(Nc2ccccc2Cl)cc(=O)[nH]1 ?
NLRP3 yeast inh: 10; NALP1 inh: -12; PolyA inh: -12; GASC-1 inh: -15; HDAC3 inh: 0; Efflux pump mplx: 0

How did Cc1ccc(C)n1-c1nnc(N2CCC(C(=O)NCCCN3CCN(C)CC3)CC2)s1 do in these assays?
NLRP3 yeast inh: -1; NALP1 inh: 26; PolyA inh: -6; GASC-1 inh: -3; HDAC3 inh: 6; Efflux pump mplx: 0

How did Cc1nnc(SCc2ccc([N+](=O)[O-])cc2)o1 do in these assays?
NLRP3 yeast inh: 26; NALP1 inh: 2; PolyA inh: -4; GASC-1 inh: 11; HDAC3 inh: 11; Efflux pump mplx: 1.0*; Yeast cmpd fluor: 110; CaMdr1 efflux inh: 0; CaCdr2 efflux inh: 106; Cdr1 pump inh: 0

What do the screens show for `O=C(Cn1cc(S(=O)(=O)Cc2cccc(F)c2)c2ccccc21)N1CCOCC1`?
NLRP3 yeast inh: 12; NALP1 inh: 19; PolyA inh: -5; GASC-1 inh: -7; HDAC3 inh: 5; Efflux pump mplx: 0

What do the screens show for `O=c1cc(-c2ccc(O)cc2)oc2c(C3O[C@H](CO)[C@@H](O)[C@H](O)[C@H]3O)c(O)cc(O)c12` (some centres undefined)?
NLRP3 yeast inh: 25; HDAC3 inh: 4; Efflux pump mplx: 0

What do the screens show for `O=C(NN1C(=O)/C(=C/c2cccs2)SC1=S)c1cccnc1`?
NLRP3 yeast inh: 13; NALP1 inh: -15; PolyA inh: 5; HDAC3 inh: 6; Efflux pump mplx: 0; Yeast cmpd fluor: 105; CaMdr1 efflux inh: 0; CaCdr2 efflux inh: 93; Cdr1 pump inh: 0

What do the screens show for `O=C(Nc1ccncc1Cl)c1ccncc1`?
NLRP3 yeast inh: 0; NALP1 inh: -5; PolyA inh: 11; GASC-1 inh: 7; HDAC3 inh: -4; Efflux pump mplx: 0
